A selection: hits, their analogues and other compounds. The true share with any hit is near 7.3%.
Rab9 prom act: activators of Rab9 promoter; Huh7 Rab9 promoter-luciferase reporter, luminescence, 24 h; Potency, µM (series often up to 9.22 µM), inactives show at the highest dose activation, negative = inhibition, hits mostly activators; actives 2.8% (n = 320,000); AID 485297; further: % of control where 0% means no effect; nearly all actives have a fitted effect of over 60% in size
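Promoter activation is measured as luciferase luminescence in Huh7 cells stably transfected with a Rab9 promoter–luciferase construct, following 24 h compound exposure at 37 °C and 10 min reagent incubation at ambient temperature.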
SMN2 splice enh: enhancers of SMN2 splice variant expression. HEK293 SMN2-luciferase splicing reporter, luminescence, 30-36 h. actives 2.8% (n = 210,000). Potency, µM (highest dose often 46.1 µM), without a hit: at the highest dose activity change, positive = activation, usual class: activators; further: % of control where 0% means no effect; nearly all actives have a fitted effect of over 55% in size
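HEK293 cells carry an SMN2 […]–luciferase reporter in which exon 7 inclusion puts luciferase in frame. Cells were plated 10-12 h before compound addition, then incubated 30-36 h at 37C. ONE-Glo luminescence was read; sodium butyrate at 4.5 mM final served as control.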
NPC1 prom act: activates the NPC1 promoter; Huh7 NPC1 promoter luciferase reporter, 24 h; Potency, µM (doses to about 9.22 µM), for the others: at the top dose activation, hits mostly activators; actives 2.4% (n = 320,000); further: % of control where 0% means no effect; nearly all actives have a fitted effect of over 60% in size
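Cells: Huh7 expressing luciferase under the NPC1 promoter, 1500/well. Seeded 2 h, compound added, incubated 24 h at 37 °C. Luciferase reagent, 10 min ambient, then luminescence.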
p53 reactivator: re-activators of mutant p53; H1299 p53-A138V BP100-luciferase reporter, luminescence, 24 h; Potency, µM (doses to about 92.2 µM), for inactives: top-dose activity change, positive = activation, hits mostly activators; actives 0.063% (n = 320,000); AID 504706; further: % of control where 0% means no effect; nearly all actives have a fitted effect of over 45% in size
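p53-null H1299 cells stably carrying temperature-sensitive p53-A138V and a BP100-luciferase reporter were pinned with compounds (4-point, 1:5 series) and held 24 hrs at 37 deg C. Luminescence was read 10 min after detection reagent.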
ELG1 genotox: genotoxicity induction in ELG1-luciferase HEK293T cells; HEK293T ELG1-luciferase reporter, luminescence, 16 h; Potency, µM (doses to about 46 µM), for the others: at the highest dose activity change, positive = activation, usual class: activators; actives 1.3% (n = 330,000); AID 504466; further: % of control where 0% means no effect; nearly all actives have a fitted effect of over 60% in size
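Genotoxic stress is detected as increased luminescence from luciferase-tagged ELG1 in HEK293T cells, measured with ONE-Glo after a 16 hr treatment at 37 °C.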
FLuc modulator: firefly luciferase modulation, counter-screen for miR-21 project; P08659; purified FLuc, Km substrates, luminescence inhibition; Potency, µM (titrated, usually from 57.5 µM), for the others: at the top dose activity change, negative = inhibition, most hits filed as inhibitors; actives 6.9% (n = 360,000); AID 588342;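 further: plate controls were vehicle for no effect and reference inhibitor for full effect; nearly all actives have a fitted effect of over 55% in size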
Target sequence (P08659 whole entry, looked up): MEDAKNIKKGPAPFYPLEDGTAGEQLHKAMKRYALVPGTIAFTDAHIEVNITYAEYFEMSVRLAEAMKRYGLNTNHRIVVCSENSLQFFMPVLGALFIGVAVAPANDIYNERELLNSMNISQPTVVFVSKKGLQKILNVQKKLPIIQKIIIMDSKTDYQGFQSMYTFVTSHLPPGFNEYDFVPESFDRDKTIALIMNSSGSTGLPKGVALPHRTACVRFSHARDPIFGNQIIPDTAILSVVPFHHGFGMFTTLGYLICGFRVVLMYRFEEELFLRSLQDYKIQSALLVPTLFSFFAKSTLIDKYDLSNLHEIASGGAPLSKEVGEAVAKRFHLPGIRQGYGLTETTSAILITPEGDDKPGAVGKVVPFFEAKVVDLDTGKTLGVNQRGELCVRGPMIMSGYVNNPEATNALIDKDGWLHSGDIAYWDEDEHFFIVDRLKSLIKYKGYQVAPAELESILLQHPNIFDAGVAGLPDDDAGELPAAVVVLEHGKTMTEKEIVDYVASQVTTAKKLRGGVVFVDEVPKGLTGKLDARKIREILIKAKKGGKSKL
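Purified P. pyralis luciferase (10nM final) with 10uM D-luciferin and 10uM ATP (Km levels) in 50mM Tris acetate pH 7.5, 10mM Mg acetate, 0.01% Tween-20, 0.05% BSA; qHTS 6-point titration, ~60 µM downward; luminescence read.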
Numbers without * were called inactive; ? = inconclusive; . = no result shown; [ ] = another dose, or the depositor's remark. The call rests on the fitted dose curve; in most records, active means well fitted curve in the direction sought with a large enough effect; inconclusive means small, poorly fitted or top-dose-only effect, or another doubt; inactive means no such curve, though single readings can be large; an effect the other way counts as inactive or inconclusive. Potency means the concentration at half of the fitted maximal effect.

SMILES	Rab9 prom act	SMN2 splice enh	NPC1 prom act	p53 reactivator	ELG1 genotox	FLuc modulator
CCn1c(C)cc(/C=C2/SC(=S)N(CC(=O)O)C2=O)c1C	1%	-13%	5%	-8%	-9%	2.7µM*
O=C(NC(=S)Nc1ccc2c(c1)OCO2)c1ccc(Cl)cc1	2.2µM*	13µM*	4µM*	?	?	?
c1ccc(CSc2nnc(Cc3ccccn3)o2)cc1	?	-1%	?	10%	2%	?
O=C(N/N=C/c1ccccn1)c1cc(-c2ccccc2Cl)n[nH]1	-2%	-13%	3%	23%	8%	24µM*
O=C1NC(=S)CN1c1ccccc1	-1%	.	0%	2%	-5%	?
Cc1cc(C(=O)COC(=O)c2ccc(O)cc2O)c(C)n1C(C)C	3.5µM*	.	3.5µM*	?	12%	4.8µM*
O=C(CSc1ncccn1)NCc1cccc(Cl)c1	25%	21%	12%	6%	16%	?
O=C1Nc2ccccc2SC1c1ccccc1 (stereo unspecified)	-2%	.	1%	1%	0%	-1%
C[C@]12C=CC(=O)C=C1CC[C@@H]1[C@H]3C[C@@H](O)[C@](O)(C(=O)CO)[C@@]3(C)C[C@H](O)[C@]12F	.	0%[20.6 µM]	.	.	.	.
CCCOc1ccc(-c2cn3ccccc3n2)cc1	0.32µM*	2.2µM*	?	10%	?	0.38µM*
COc1ccc(-c2nnc(Nc3nc4c(OC)cccc4s3)o2)c(OC)c1	2%	-10%	0%	?	2%	9.5µM*
CC(=O)Nc1ccn(-c2ccccc2)n1	17%	16%	13%	?	5%	?
Cc1cccc(C)c1NC(=O)Cn1nnc(S(=O)(=O)c2ccccc2)c1N	.	6%	.	.	.	-1%
COc1cccc(OCC(=O)O)c1	0%	5%	-2%	1%	1%	-4%
COCCn1c(C)cc(C(=O)COC(=O)C2CC(=O)N(CCc3ccc(OC)c(OC)c3)C2)c1C (stereo unspecified)	19%	.	18%	21%	8%	11µM*
CCOc1ccc(-n2nc3cc(C)c(NC(=O)CC)cc3n2)cc1	.	-10%	.	.	.	?
O=C(Nc1nc2c(ccc3ccccc32)s1)c1ccco1	?	24%	?	3%	6%	13µM*
CCN(CC)c1ccc2cc(-c3nnc(-c4cccc(Cl)c4)o3)c(=O)oc2c1	.	-6%	.	.	.	-7%
O=C(NCCCn1ccnc1)c1cc(-c2ccncc2)nc2ccccc12	1%	-1%	-18%	2%	0%	6%
COc1ccc(-c2coc3c(O)c(OC)ccc3c2=O)cc1	.	1.6µM*	.	.	.	.
CC1CCN(C(=O)COC(=O)c2ccc(Br)o2)CC1	4%	-3%	3%	15%	?	24µM*
COC(=O)C1=C(C(=O)OC)[C@@H]2N(C)c3ccccc3[C@@]23C[C@@H](C(=O)OC)N(S(=O)(=O)c2ccc(C)cc2)C3=N1	.	-7%[9.22 µM]	.	.	.	.
Cc1nc(Cl)cc(N/N=C/c2ccc(O)cc2O)n1	4%	.	-1%	18%	13%	13µM*
CCOC(=O)c1nnc2c(-c3ccc(Cl)cc3)c(C)nn2c1N	.	0%	.	.	.	0%
COC(CNC(=O)C1CC(=O)N(CCc2ccc(C)cc2)C1)OC (stereo unspecified)	-2%	.	0%	9%	0%	-1%
SMILES	Rab9 prom act	SMN2 splice enh	NPC1 prom act	p53 reactivator	ELG1 genotox	FLuc modulator
O=C(Nc1nc(-c2ccc(Cl)cc2)cs1)C1CCCO1 (stereo unspecified)	?	25%	27%	-4%	?	15µM*
COc1ccc(-c2cc(C(=O)NNC(=O)c3csc(N4CCOCC4)n3)c3ccccc3n2)cc1	2%	.	-2%	3%	-24%	12µM*
COc1cc2c3cc1Oc1c(OC)c(OC)cc4c1[C@@H](Cc1ccc(O)c(c1)Oc1ccc(cc1)C[C@@H]3N(C)CC2)CN(C)C4	.	1%[9.22 µM]	.	.	.	.
Cn1nnnc1SCC(=O)Nc1ccc2c(c1)OCCO2	1.6µM*	11µM*	2.8µM*	2%	?	13µM*
O=S(=O)(c1ccc2c(c1)OCCO2)N1CCCN(S(=O)(=O)c2c(F)cccc2F)CC1	0%	.	0%	-5%	0%	12%
CC(C)COc1ccc(-c2nn(-c3ccccc3)cc2CO)cc1	-5%	.	0%	-5%	0%	?
CCOc1ccc2nc(NC(=O)c3ccccc3)sc2c1	.	1.3µM*	.	.	.	0.54µM*
COc1cc(/C=C2\C(=N)N3N=CSC3=NC2=O)cc(Br)c1OC(=O)c1ccco1	-4%	-3%	2%	1%	0%	?
COc1cc(NC(=O)c2ccnc(N)c2)cc(C(=O)Nc2cccc(C(F)(F)F)c2)c1	-3%	.	-8%	-3%	0%	19µM*
O=C(NNc1nc(-c2ccc(Br)cc2)cs1)c1ccco1	?	-27%	15%	22%	?	8.5µM*
COCC1=Cc2cc3c(cc2C(C(C(=O)OC)C(=O)OC)N1C(=O)OC)OCO3 (stereo unspecified)	.	3%	.	.	.	.
COc1ccc(C(=O)Nc2ccc(NC(=O)C3CC3)cn2)cc1	6%	.	-1%	-2%	7%	?
CC(=O)NC(=S)Nc1sc2c(c1C#N)CCCCC2	1.4µM*	.	2.5µM*	?	2.1µM*	1.5µM*
CCOC(=O)C1=C(CN2CCC(C(=O)OCC)CC2)NC(=O)NC1c1ccc(Cl)cc1 (stereo unspecified)	.	0%	.	.	.	-9%
COc1ccc(-c2noc(CSc3ccccc3)n2)cc1OC	4µM*	.	?	?	14%	13µM*
CCOC(=O)c1sc(=NC(=O)c2c(F)cccc2F)n(C)c1C	?	.	23%	?	?	-22%
ClC(=C\c1ccccc1)/C=N/N1CCN(c2ccccn2)CC1	?	14µM*	3.2µM*	?	9.2µM*	?
Cc1cc(C(=O)OCC(=O)Nc2cc(S(=O)(=O)N(C)C)ccc2Cl)c2ccccc2n1	-4%	15%	0%	-3%	0%	2%
O=C(c1ccco1)N1CCN(c2ncnc3c(-c4ccccc4)nsc23)CC1	2.8µM*	11%	3.2µM*	?	-2%	11µM*
CC(C)NC(=S)N1CCN(Cc2ccc3c(c2)OCO3)CC1	-5%	-2%	-6%	-2%	0%	-1%
NC(N)=N/N=C/c1ccc(OCc2ccc(Cl)cc2)cc1	?	.	3.5µM*	-28%	?	6µM*

Screening data from PubChem.
